Six1-Eya2 blk = qHTS Assay for Inhibitors of the Six1/Eya2 Interaction; hit rate 0.56% among 360,000; AID 651725, 2012; AlphaScreen GST-Six1/His-Eya2 binding, biochemical; stronger effect = lower value; Homeobox protein SIX1 (Homo sapiens) + Protein phosphatase EYA2 (Homo sapiens), …; activity change, % (test concentration not listed); in the data active means activity change below about -65%; inconclusive means mostly about -30% to -63%
Target sequence (O00167 whole entry, looked up): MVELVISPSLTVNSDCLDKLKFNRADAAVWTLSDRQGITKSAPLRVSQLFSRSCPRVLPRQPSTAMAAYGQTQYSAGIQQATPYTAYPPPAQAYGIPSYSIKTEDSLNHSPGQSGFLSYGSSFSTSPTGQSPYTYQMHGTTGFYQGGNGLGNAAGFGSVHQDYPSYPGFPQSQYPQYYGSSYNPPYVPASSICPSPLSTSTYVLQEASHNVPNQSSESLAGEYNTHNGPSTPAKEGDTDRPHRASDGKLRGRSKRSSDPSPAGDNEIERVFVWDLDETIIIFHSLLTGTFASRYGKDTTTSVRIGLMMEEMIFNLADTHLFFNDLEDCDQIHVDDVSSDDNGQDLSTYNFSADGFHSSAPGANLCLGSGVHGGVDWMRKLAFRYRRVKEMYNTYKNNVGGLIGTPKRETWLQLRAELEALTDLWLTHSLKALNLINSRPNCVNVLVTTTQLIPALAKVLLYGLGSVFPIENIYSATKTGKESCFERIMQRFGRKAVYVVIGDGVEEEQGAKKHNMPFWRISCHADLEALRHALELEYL
Target sequence (Q15475 whole entry, looked up): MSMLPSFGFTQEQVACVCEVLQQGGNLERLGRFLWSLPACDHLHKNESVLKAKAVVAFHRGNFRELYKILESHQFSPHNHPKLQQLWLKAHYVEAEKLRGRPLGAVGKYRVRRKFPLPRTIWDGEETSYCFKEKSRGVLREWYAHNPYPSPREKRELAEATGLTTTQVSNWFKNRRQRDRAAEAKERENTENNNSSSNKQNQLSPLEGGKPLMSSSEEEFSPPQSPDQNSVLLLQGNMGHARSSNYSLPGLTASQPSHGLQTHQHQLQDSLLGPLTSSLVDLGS
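Compounds are tested against tagged Six1 and Eya2 proteins bridged by glutathione donor and nickel acceptor beads; after a one-hour incubation at 37 °C without light, AlphaScreen emission is recorded.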
IL1B secr inh = qHTS for Inhibitors of Inflammasome Signaling: IL-1-beta AlphaLISA Primary Screen; activity change, % at 57.5 µM; hit rate 4.7% among 360,000; THP-1 LPS/ATP IL-1B secretion, AlphaLISA, 16 h; stronger effect = lower value; AID 743279, 2014; in the data active means activity change below about -50%; inconclusive means mostly about -30% to -49%
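THP-1 cells pretreated 1 hr with compounds (up to 57.5 uM final), then stimulated with LPS (250 ng/mL final) plus ATP (1.25 mM final); secreted IL-1B measured by AlphaLISA after 16 hr, decreased signal indicating inhibition.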
CtBP-E1A inh = qHTS Assay for Inhibitors of the CtBP/E1A Interaction; hit rate 0.49% among 340,000; AlphaScreen GST-E1A/His-CtBP binding, 1536-well; stronger effect = lower value; CtBP / adenovirus E1A interaction (AlphaScreen); AID 651724, 2012; activity change, % (no concentration beside the values); in the data active means activity change below about -65%; inconclusive means mostly about -30% to -63%
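In 5 uL wells, 23 nL compound meets equimolar GST-E1A and His-CtBP (5X stock 125 nM each) for 2 h, 37 °C. Beads (5X, 50 ug/mL) then 1 h, 37 °C, dark.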
DT40 TDP1 no CPT = qHTS for Inhibitors of human tyrosyl-DNA phosphodiesterase 1 (TDP1): qHTS in cells in absence of CPT; AID 686978, 2013; Potency, µM (highest dose often 46.2 µM), for inactives: top-dose activity change, negative = growth inhibition, actives largely listed as inhibitors; hit rate 15% among 420,000; DT40 Tdp1-/- hTDP1 cells, no CPT, ATP luminescence, 48 h; further: potency means the concentration at half of the fitted maximal effect; nearly all actives have a fitted effect of over 55% in size
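Growth of hTDP1-complemented DT40 Tdp1-knockout cells is measured by ATP luminescence after at least 48 hr compound exposure at 37 °C, with DMSO substituting for the 20 nM CPT used in the parallel screen.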
TDP1 cell CPT = qHTS for Inhibitors of human tyrosyl-DNA phosphodiesterase 1 (TDP1): qHTS in cells in presence of CPT; AID 686979, 2013; chicken DT40 Tdp1-/-;hTDP1 cells + 20 nM CPT, ATP luminescence, 48 h; hit rate 12% among 420,000; Potency, µM (doses to about 46.2 µM), inactives show at the highest dose activity change, negative = growth inhibition, actives largely listed as inhibitors; further: potency means the concentration at half of the fitted maximal effect; nearly all actives have a fitted effect of over 55% in size
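Chicken DT40 Tdp1-/- cells complemented with human TDP1, 400 cells/well, exposed to compounds plus 20 nM camptothecin for at least 48 h at 37 C; viability read as ATP content by CellTiter-Glo luminescence.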
TDP1 block = qHTS Assay for Inhibitors of Tyrosyl-DNA Phosphodiesterase (TDP1). Tyrosyl-DNA phosphodiesterase 1 (Homo sapiens), Q9NUW8. recombinant TDP1, AlphaScreen DNA substrate cleavage. Potency, µM (highest dose often 130 µM), for inactives: at the highest dose activity change, negative = inhibition, most hits filed as inhibitors. hit rate 0.28% among 350,000. AID 485290, 2010; further: potency means the concentration at half of the fitted maximal effect; nearly all actives have a fitted effect of over 40% in size
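Here, a 5' biotin and 3' phosphotyrosine-FITC DNA oligonucleotide reports Tdp1 activity: intact substrate bridges AlphaScreen beads, while cleavage leaves a 3' phosphate and drops signal. All incubations at room temperature.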
An asterisk follows results filed as active; i = inactive; ? = inconclusive; · = no result shown; [ ] = another dose, or the depositor's remark. Shown are actives, neighbours in structure and some others; about 18% of the full set was active somewhere. Unless noted, the call rests on the fitted dose curve; in most records, active means well fitted curve in the direction sought with a large enough effect; inconclusive means small, poorly fitted or top-dose-only effect, or another doubt; inactive means no such curve, though single readings can be large; an effect the other way counts as inactive or inconclusive. On the % scale 0 is the no-effect control and ±100 the full control effect.

SMILES	Six1-Eya2 blk	IL1B secr inh	CtBP-E1A inh	DT40 TDP1 no CPT	TDP1 cell CPT	TDP1 block
Cc1ccc(S(=O)(=O)CCC(=O)OCC(=O)c2c(N)n(CC(C)C)c(=O)n(C)c2=O)cc1	-8	i	2	?	?	3%
Cc1cc(C)cc(OCCn2c(CCNC(=O)C3CCCCC3)nc3ccccc32)c1	·	·	·	?	?	1%
COc1cccc(NC(=S)NN=C2CCCCCC2)c1	-4	33	-4	5.2µM*	3.7µM*	9%
CC(C)(C)C(=O)Cn1ncc(Cl)c(Cl)c1=O	7	-101*	·	10µM*	16µM*	6%
COC(=O)c1cc(Cl)c(NC(=O)/C=C/c2ccc(Cl)cc2Cl)cc1OC	-1	2	4	?	?	5%[2.28 µM]
CCCCNS(=O)(=O)c1ccc2nc(SCC(N)=O)[nH]c2c1	-6	-2	·	?	-10%	·
O=C(NNC(=O)c1cccc(Br)c1)C(=O)N1CCCCC1	2	-6	·	-20%	?	0%
CCn1c2ccccc2c2cc(CN3CCN(Cc4ccc(OC)c(OC)c4)CC3)ccc21	·	·	·	23µM*	18µM*	-10%[12.3 µM]
Cc1ccc(CS(=O)(=O)CCC(=O)O)cc1	4	0	-2	5%	1%	7%
O=c1[nH]c2ccc(N=Cc3c(O)ccc4cc(Br)ccc34)cc2[nH]1	-16	3	-9	1%	5%	-3%
NC(=O)CC(NC(=O)c1ccc(Br)cc1)c1ccc(N2CCCCCCC2)c([N+](=O)[O-])c1 (centres undefined)	-30	-29	·	10µM*	21µM*	·
O=C1c2cccc3c2[C@H](CCC3)CN1[C@@H]1CN2CCC1CC2	·	·	·	15µM*	17µM*	·
COc1ccc(Cl)cc1-n1nnc(-c2nc(-c3ccccc3)no2)c1C	·	·	·	-1%	-19%	-3%
CN(C)CCCN1C(=O)C(=O)/C(=C(/O)c2ccccc2)C1c1ccccn1 (centres undefined)	·	·	·	·	·	2%
COc1ccccc1N/N=C1\COC(C)(C)CC1=O	-19	-1	-22	9%	-11%	1%
O=c1c2ccccc2nc(-c2cccs2)n1-c1cccc2ccccc12	-8	-1	-2	21µM*	?	8%
CC1CCCC(C)N1C(=O)Cn1cc(/C=C2/C(=O)Nc3ccccc32)c2ccccc21 (centres undefined)	-20	-55*	-11	21µM*	18µM*	8%
CCN1CCN(CCCNC(=O)CNC(=O)c2nn(-c3ccc(OC)cc3)c(=O)c3ccccc23)CC1	14	-28	0	-11%	2%	-3%
COc1ccccc1C(=O)Nc1nnc(SCc2cc(=O)c3ccccc3[nH]2)s1	·	·	·	15µM*	15µM*	·
O=C(NNC1=NCCC1)C1CC1	-3	5	-2	14%	-3%	-5%
CC(=O)Cc1nsc(NC(=O)c2ccco2)n1	4	-5	0	?	-16%	2%
COc1ccc(-c2nnc(CSc3nc4ccccc4c(=O)n3C)o2)cc1OC	6	-11	8	21µM*	15µM*	1%
COCCCNC(=S)Nc1cccc(SC)c1	10	25	-2	0%	2%	·
COC(=O)[C@@H](Cc1ccccc1)NC(=O)NCCc1c[nH]c2ccccc12	-4	-98*	3	?	-1%	·
Cc1cc(C)cc(OCC(=O)Nc2nc(-c3cccnc3)cs2)c1	1	0	-2	9.2µM*	15µM*	1%
SMILES	Six1-Eya2 blk	IL1B secr inh	CtBP-E1A inh	DT40 TDP1 no CPT	TDP1 cell CPT	TDP1 block
CN(C)C(CNc1ncnc2sc3c(c12)CCCC3)c1ccco1 (centres undefined)	-6	-11	1	23µM*	?	0%
COc1ccc(CNC(=O)C2=C(C)C(=O)OC23CCN(C(C)=O)CC3)cc1	·	·	·	-21%	3%	0%
COCCn1c(C)cc(/C=C2/SC(=O)N(C(C)C(=O)OC)C2=O)c1C (centres undefined)	-12	-2	-10	26µM*	?	7%
CC(C)c1ccc(N2C=Nc3ccc(C(C)C)cc3C2)cc1	1	-97*	-1	?	?	6%
O=c1c2ccccc2[nH]c(=S)n1CCCn1ccnc1	1	-6	2	12%	-3%	·
CCOC(=O)c1sc(NC(=O)CCc2ccccc2)nc1C	9	-9	·	1.2µM*	1.8µM*	3%
CCOc1ccc(C2C(C(=O)OC)=C(C)NC3=C2C(=O)c2ccccc23)cc1OC (centres undefined)	·	·	·	21µM*	18µM*	·
COC(=O)c1ccc(/C=N/N2CCN(Cc3ccc(C)cc3C)CC2)cc1	-5	-4	7	?	?	4%
COc1cccc(C(=O)C2CCCN(Cc3cccn3-c3ccccn3)C2)c1 (centres undefined)	-12	?	-8	18µM*	?	·
S=C(c1cn(CCOc2cccc3ccccc23)c2ccccc12)N1CCCC1	-15	-6	-17	13µM*	10µM*	3%
CC(=O)C1=C(C)NC(SCc2cccc([N+](=O)[O-])c2)=C(C#N)C1c1ccco1 (centres undefined)	-15	-66*	-26	?	?	9%
O=C(O)c1ccc(-c2ccc(OS(=O)(=O)c3ccccc3F)cc2)cc1	-3	-16	-4	-8%	-4%	11%
c1nc(CCO[C@H]2CCCCO2)cc2cc3c(cc12)OCO3	-1	7	2	?	?	-2%
CCN(CC)S(=O)(=O)c1ccc2oc(SCC(=O)NC3CC3)nc2c1	2	27	-4	-11%	-24%	-2%
O=C(O)C1CCN(C(=O)c2ccc(S(=O)(=O)N3CCCCCC3)cc2)CC1	13	1	-13	1%	-11%	·
Nc1c(SCCC(=O)O)ccc2c1C(=O)c1ccccc1C2=O	-67*	-5	-15	-4%	-18%	·
Nc1c2c(nc3ccc(Br)cc13)N(C1CCCCC1)CC2	·	·	·	·	·	2%
COc1ccccc1OCC(=O)Nc1nc(-c2ccc(S(=O)(=O)N3CCOCC3)cc2)cs1	-8	11	-6	13µM*	21µM*	·
COC(=O)[C@@]12CCCCN1[C@H](c1ccc(-c3ccccc3)cc1)[C@@H]1C(=O)N(C)C(=O)[C@@H]12	-11	0	0	?	21µM*	0%

Assay outcomes from PubChem BioAssay.
